PubChem BioAssay (Tox21)
Where “and” joins values, the source holds several entries; their conditions need not be identical. Identical values can stand only once. A number with no mark means an inactive call. Results filed as inconclusive are left out. A call without a number means that no potency is given here. Calls of active or inactive are those of the source. Calls follow the shape of the full dose curve.

Tests used:
[1] = biological target: Acetylcholinesterase (Homo sapiens) (UniProt P22303); assay: Acetylcholinesterase (AChE) small molecule antagonists: colormetric cell-based qHTS assay (AID 1347395); also: nearly all actives have a fitted effect of over 30% in size; also: potency is read from the fitted curve at half-maximal effect
Sequence of Acetylcholinesterase (Homo sapiens) (P22303 whole entry, looked up): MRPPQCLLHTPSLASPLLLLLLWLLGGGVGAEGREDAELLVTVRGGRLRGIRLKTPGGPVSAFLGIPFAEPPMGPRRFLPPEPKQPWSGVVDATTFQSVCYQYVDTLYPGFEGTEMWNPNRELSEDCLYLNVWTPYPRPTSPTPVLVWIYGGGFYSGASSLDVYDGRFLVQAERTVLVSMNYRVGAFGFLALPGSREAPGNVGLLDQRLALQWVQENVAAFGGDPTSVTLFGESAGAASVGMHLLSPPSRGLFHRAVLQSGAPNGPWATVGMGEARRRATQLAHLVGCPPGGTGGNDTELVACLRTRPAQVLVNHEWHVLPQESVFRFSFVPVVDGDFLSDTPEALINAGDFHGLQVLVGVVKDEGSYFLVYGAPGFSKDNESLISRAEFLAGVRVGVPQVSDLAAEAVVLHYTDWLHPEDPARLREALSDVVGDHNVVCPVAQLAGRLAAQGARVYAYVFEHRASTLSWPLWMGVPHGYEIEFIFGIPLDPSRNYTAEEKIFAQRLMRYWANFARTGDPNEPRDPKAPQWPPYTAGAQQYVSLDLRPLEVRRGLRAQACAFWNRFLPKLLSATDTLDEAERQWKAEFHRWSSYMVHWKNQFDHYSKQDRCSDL
How it was run: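 SH-SY5Y cells; cpd 30 min 37 C; + DTNB/acetylthiocholine, 90 min 37 C; colorimetric thiocholine read; qHTS.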

[2] = biological target: Acetylcholinesterase (Homo sapiens) (UniProt P22303); assay: Acetylcholinesterase (AChE) small molecule antagonists: enzyme-based qHTS assay (AID 1347397); conditions: Potency: AChE enzyme activity inhibition; outcome: AChE enzyme activity inhibition; also: nearly all actives have a fitted effect of over 55% in size; also: potency is read from the fitted curve at half-maximal effect
How it was run: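 Recombinant human AChE, dispensed at 50 mU/mL, was preincubated with Tox21 10K compounds or DMSO vehicle for 30 min at room temperature. DTNB plus acetylthiocholine was then added, and thiocholine was measured colorimetrically after a further 10 min.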

[3] = biological target: Acetylcholinesterase (Homo sapiens) (UniProt P22303); assay: Acetylcholinesterase (AChE) small molecule antagonists: fluorescence cell-based qHTS assay (AID 1347398); conditions: Potency: AChE activity; outcome: AChE activity; also: nearly all actives have a fitted effect of over 50% in size; also: potency is read from the fitted curve at half-maximal effect
How it was run: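 Human SH-SY5Y cells were plated overnight at 37 C, exposed to compound for 30 min at 37 C, 5% CO2, then given acetylthiocholine plus Thiolite Green for 40 min at room temperature; thiocholine fluorescence (Ex/Em 490/520 nm) reports endogenous AChE activity.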

[4] = biological target: Acetylcholinesterase (Homo sapiens) (UniProt P22303); assay: Acetylcholinesterase (AChE) small molecule antagonists: enzyme-based qHTS assay with human liver microsomes (AID 1347399); conditions: Potency: qHTS inhibition; outcome: qHTS inhibition; also: nearly all actives have a fitted effect of over 60% in size
How it was run: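 Recombinant human AChE (50 mU/mL in the enzyme mix) and human liver microsomes (0.25 mg/mL final) were preincubated with compound and NADPH (0.25 mg/mL final) for 30 min at 37 C. Acetylthiocholine/DTNB was then added; thiocholine was read colorimetrically after 10 min at room temperature.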

`N=C(N)c1ccc(OCCCCCOc2ccc(C(=N)N)cc2)cc1` was tested, and the Potency [1] was 35.4 µM (active) and 30.3 µM (active) and 17.4 µM (active), the Potency [2] was 53.9 µM (active) and the Potency [3] was 22.4 µM (active) and 27 µM (active). The Potency [4] was “inactive”.
For `C[N+](C)(C)CCO`, the outcome [1] was “inactive”, the outcome [2] was “inactive” and the outcome [3] was “inactive”. For the same compound, the outcome [4] was “inactive”.
`CCNc1nc(NC(C)(C)C)nc(OC)n1` was tested, and the Potency [1] was “inactive”, the Potency [2] was “inactive” and the Potency [3] was “inactive”. The Potency [4] was “inactive”.
With `CC(C)(C)CC(C)(C)c1ccc(O)c(Cc2ccc(Cl)cc2Cl)c1` the Potency [1] was “inactive”, the Potency [2] was “inactive” and the Potency [3] was “inactive”. The Potency [4] was “inactive”.
For `CC12CCC(CC1)C(C)(C)O2`, the Potency [1] was “inactive”, the Potency [2] was “inactive” and the Potency [3] was “inactive”. For the same compound, the Potency [4] was “inactive”.
In the case of `CC(=O)Nc1ccc(S(=O)(=O)Nc2ccc([N+](=O)[O-])cc2)cc1`, the Potency [1] was “inactive”, the Potency [2] was “inactive” and the Potency [3] was “inactive”. For the same compound, the Potency [4] was “inactive”.
In the case of `CC(C)Cn1cnc2c1c(=O)n(C)c(=O)n2C`, the Potency [1] was “inactive”, the Potency [2] was “inactive” and the Potency [3] was “inactive”. For the same compound, the Potency [4] was “inactive”.
With `NC(N)=NC(=O)c1nc(Cl)c(N)nc1N` the Potency [1] was 35.8 µM (active) and 32.9 µM (active) and 27.5 µM (active), the Potency [2] was “inactive” and the Potency [3] was 12.7 µM (active) and 32.9 µM (active). The Potency [4] was “inactive”.
For `CC(=O)Oc1cccc(O)c1`, the Potency [1] was “inactive”, the Potency [2] was “inactive” and the Potency [3] was “inactive”. The Potency [4] was “inactive”.
With `CC(=O)[C@@]1(O)CC[C@H]2[C@@H]3C[C@H](C)C4=CC(=O)CC[C@]4(C)[C@H]3CC[C@@]21C` the Potency [1] was “inactive”, the Potency [2] was “inactive” and the Potency [3] was “inactive”. The Potency [4] was “inactive”.
For `CCCCCCCCCCCCCCCCCCOCC(O)CO` (centres undefined), the Potency [1] was “inactive”, the Potency [2] was “inactive” and the Potency [3] was “inactive”. The Potency [4] was “inactive”.
In the case of `Cc1c(C)c2c(c(C)c1O)CCC(C)(COc1ccc(CC3SC(=O)NC3=O)cc1)O2` (centres undefined), the Potency [1] was “inactive”, the Potency [2] was “inactive” and the Potency [3] was “inactive”. The Potency [4] was “inactive”.
For `CC(C)(C)c1nnc(NS(=O)(=O)c2ccccc2)s1`, the Potency [1] was “inactive”, the Potency [2] was “inactive” and the Potency [3] was “inactive”. For the same compound, the Potency [4] was “inactive”.
With `CCC(=O)O[C@@H]1C[C@H]2CC[C@]1(C)C2(C)C` the Potency [1] was “inactive”, the Potency [2] was “inactive” and the Potency [3] was “inactive”. The Potency [4] was “inactive”.
`Cc1cc(O)cc2c1O[C@](C)(CCC[C@H](C)CCC[C@H](C)CCCC(C)C)CC2` was tested, and the Potency [1] was “inactive”, the Potency [2] was “inactive” and the Potency [3] was “inactive”. For the same compound, the Potency [4] was “inactive”.
`N[C@@H](CCC(=O)Nc1ccc([N+](=O)[O-])cc1)C(=O)O` was tested, and the Potency [1] was “inactive”, the Potency [2] was “inactive” and the Potency [3] was “inactive”. For the same compound, the Potency [4] was “inactive”.
`NCCCC[C@H](N[C@@H](CCc1ccccc1)C(=O)O)C(=O)N1CCC[C@H]1C(=O)O` was tested, and the Potency [1] was “inactive”, the Potency [2] was “inactive” and the Potency [3] was “inactive”. The Potency [4] was “inactive”.
For `CCCc1c(OCCCCc2nn[nH]n2)ccc(C(C)=O)c1O`, the Potency [1] was “inactive”, the Potency [2] was “inactive” and the Potency [3] was “inactive”. The Potency [4] was “inactive”.
`CNC(=O)Nc1ccc(Cl)c(Cl)c1` was tested, and the Potency [1] was “inactive”, the Potency [2] was “inactive” and the Potency [3] was “inactive”. For the same compound, the Potency [4] was “inactive”.
In the case of `CCOCCn1c(N2CCCN(C)CC2)nc2ccccc21`, the Potency [1] was “inactive”, the Potency [2] was “inactive” and the Potency [3] was “inactive”. For the same compound, the Potency [4] was “inactive”.
`Nc1cc(S(=O)(=O)O)cc2cc(S(=O)(=O)O)cc(O)c12` was tested, and the Potency [1] was “inactive”, the Potency [2] was “inactive” and the Potency [3] was “inactive”. The Potency [4] was “inactive”.
Work on `O=C(O)C[C@H](O)C[C@H](O)/C=C/c1c(C2CC2)nc2ccccc2c1-c1ccc(F)cc1` yielded an activity, negative = inhibition [1] of -0.67% [at 23.6 µM], an activity change, negative = inhibition [2] of -2.86% [at 23.6 µM] and an activity change, negative = inhibition [3] of 8.09% [at 23.8 µM]. It also gave an activity change, negative = inhibition [4] of -1.12% [at 23.6 µM].
For `[O-]/[N+](=N\O)c1ccccc1`, the Potency [1] was “inactive”, the Potency [2] was “inactive” and the Potency [3] was “inactive”. For the same compound, the Potency [4] was “inactive”.
For `COc1ccc(Nc2ccc(OC)cc2)cc1`, the Potency [1] was “inactive”, the Potency [2] was “inactive” and the Potency [3] was “inactive”. For the same compound, the Potency [4] was “inactive”.
`Cc1nc2ccccc2c(=O)o1` was tested, and the Potency [1] was “inactive”, the Potency [2] was “inactive” and the Potency [3] was “inactive”. For the same compound, the Potency [4] was “inactive”.
For `O=C(NO)c1ccccc1`, the Potency [1] was “inactive”, the Potency [2] was “inactive” and the Potency [3] was “inactive”. For the same compound, the Potency [4] was “inactive”.
With `FC(F)(F)c1cccc(Cl)c1` the Potency [1] was “inactive”, the Potency [2] was “inactive” and the Potency [3] was “inactive”. The Potency [4] was “inactive”.
In the case of `CC(C)(c1ccccc1)c1ccc(Nc2ccc(C(C)(C)c3ccccc3)cc2)cc1`, the Potency [1] was “inactive”, the Potency [2] was “inactive” and the Potency [3] was “inactive”. For the same compound, the Potency [4] was “inactive”.
`CCCCC(CC)COC(=O)c1ccc(O)cc1` (centres undefined) was tested, and the Potency [1] was “inactive”, the Potency [2] was “inactive” and the Potency [3] was “inactive”. The Potency [4] was “inactive”.
In the case of `CC(C)OP(=O)(CP(=O)(OC(C)C)OC(C)C)OC(C)C`, the Potency [1] was “inactive”, the Potency [2] was “inactive” and the Potency [3] was “inactive”. The Potency [4] was “inactive”.
`CN1C(CCl)Nc2cc(Cl)c(S(N)(=O)=O)cc2S1(=O)=O` (centres undefined) was tested, and the Potency [1] was “inactive”, the Potency [2] was “inactive” and the Potency [3] was “inactive”. For the same compound, the Potency [4] was “inactive”.
In the case of `CCCCCC1Nc2cc(C(F)(F)F)c(S(N)(=O)=O)cc2S(=O)(=O)N1` (centres undefined), the Potency [1] was 15.5 µM (active), the Potency [2] was 21.9 µM (active) and the Potency [3] was 9.77 µM (active). For the same compound, the Potency [4] was “inactive”.
In the case of `O=S(=O)(O)c1cccc2ccccc12`, the Potency [1] was “inactive”, the Potency [2] was “inactive” and the Potency [3] was “inactive”. For the same compound, the Potency [4] was “inactive”.
`O=C1CCCCCCCCCCOCCCCO1` was tested, and the Potency [1] was “inactive”, the Potency [2] was “inactive” and the Potency [3] was “inactive”. For the same compound, the Potency [4] was “inactive”.
For `NS(=O)(=O)O`, the Potency [1] was “inactive”, the Potency [2] was “inactive” and the Potency [3] was “inactive”. The Potency [4] was “inactive”.
In the case of `CC(C)[C@H]1CC[C@@H](C)CC1=O`, the Potency [1] was “inactive”, the Potency [2] was “inactive” and the Potency [3] was “inactive”. For the same compound, the Potency [4] was “inactive”.
